Source: PubChem (several laboratories)
This is a sample that favours compounds with a hit; in the whole collection about 7.6% have one here.
M1 agonist = M1 muscarinic receptor agonism; CHO-M1 cells, Fluo-4 calcium fluorescence, agonist mode; stronger effect = higher value; B-score at 10 µM; hit rate 3% among 64,000;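 active means fluorescence rise, raw or as B-score row- and column-corrected plate score, outside the 99.7% band of its plate's samples, either direction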
M1 antagonist = M1 muscarinic receptor (rat) antagonism | P08482 | CHO-M1 cells, Fluo-4 calcium, ACh EC80 antagonist mode; stronger effect = lower value | B-score at 10 µM | hit rate 3.4% among 64,000 | AID 628;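 active means calcium fluorescence response, raw or row-and-column corrected B-score, differing from the plate sample mean either way at a set confidence level, mostly lower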
PLAP act = human PLAP activation. AID 696. hit rate 1.2% among 96,000. purified PLAP enzyme, luminescent substrate read-out; stronger effect = higher value. activation fold at 20 µM. P05187; in the data active means activation fold above about 2
Cav32 inh = human Cav3.2 channel inhibition, primary screen | O95180 | Cav3.2-expressing cells, Fluo-4 calcium fluorescence FDSS; stronger effect = lower value | B-score at 10 µM | hit rate 4% among 100,000;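 active means single-dose well whose peak fluorescence ratio is a statistical outlier from its plate by either plate-standardised score or position-corrected B-score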
Hits are given with their value; – = inactive; · = not tested or not shown.

SMILES	M1 agonist	M1 antagonist	PLAP act	Cav32 inh
N#CCCn1c(=S)[nH]c2ccccc21	·	·	2.6	–
O=C(N/N=C/c1ccc2cccc(OCc3ccccc3)c2n1)c1ccc(Br)cc1	·	·	–	-4
O=C(O)c1cc(-c2ccccn2)n[nH]1	–	–	2.5	–
C=CCn1c(COc2ccc3c(c2)CCCC3)nnc1SCC(=O)Nc1cccc(SC)c1	·	·	–	-4.4
O=C(c1cccc(COc2ccc(Cl)cc2Cl)c1)N1CCN(c2ccccn2)CC1	–	–	–	-6.2
CC(CCc1ccccc1)NC(=O)CSc1nc(N)cc(N)n1 (centres undefined)	–	–	–	–
Cc1ccc(C)c(S(=O)(=O)NCc2ccc(C(=O)NCc3ccccn3)cc2)c1	·	·	–	–
COc1cccc(/C=N/NC(=O)c2c(-c3ccccc3)noc2C)c1O	·	·	2.2	–
CCOC(=O)C1=NN(c2ccc(Cl)cc2)C(c2ccccc2)CC1=O (centres undefined)	·	·	·	–
CCCCN(C)C(=O)C1CCN(Cc2ccc(OCc3ccccc3)cc2)CC1	·	·	·	-3.6
c1ccc(-c2noc(CSc3nnnn3C3CCCCC3)n2)cc1	–	–	–	-5.7
CC(OC(=O)CN(C)S(=O)(=O)c1ccc(Cl)cc1)C(=O)Nc1cccc(Cl)c1 (centres undefined)	·	·	–	-6.6
Cc1ccc(C(c2nnnn2CCC(C)C)N2CCN(C)CC2)cc1 (centres undefined)	–	–	–	–
CCOC(=O)c1[nH]c(C)c(C(=O)NCc2ccc(Cl)cc2)c1C	–	–	–	–
Cc1oc(/C=N/NC(=O)CN(c2ccccc2Br)S(C)(=O)=O)cc1Br	·	·	–	–
CCOc1ncccc1C(=O)OCC(=O)c1cc(C)n(Cc2ccco2)c1C	–	–	–	-4.9
COC(=O)COc1ccc(S(=O)(=O)NCC2CCCO2)cc1Cl (centres undefined)	–	–	–	–
CCOc1ccc(S(=O)(=O)NCc2ccccn2)cc1	·	·	2	–
Cc1nc2c(-c3ccccc3)c(C)nn2c(C)c1CCC(=O)NC(C)CCc1ccco1 (centres undefined)	·	·	–	-5.7
CCOC(=O)C1CCCN(C(=O)Cc2ccc(Cl)cc2)C1 (centres undefined)	·	·	–	–
CCOC(=O)CSc1nc2c(c(=O)[nH]c(=O)n2C)n1CCc1ccccc1	–	–	–	–
CO/N=C(/CS(=O)(=O)c1ccc(C)cc1)c1ccc(OC)cc1	·	·	–	–
Cc1c(NC(=O)C(C)N2CC(C)OC(C)C2)c(=O)n(-c2ccccc2)n1C (centres undefined)	–	1.8	–	–
O=C(NC(O)C(=O)c1cccs1)c1cccnc1 (centres undefined)	–	–	–	–
CN1CC(=O)N(CC(=O)NCc2ccc3c(c2)OCO3)C1=O	·	·	–	–
SMILES	M1 agonist	M1 antagonist	PLAP act	Cav32 inh
COCc1c(C(=O)OCC(=O)N2c3ccccc3NC(=O)C2(C)C)oc2ccccc12	–	–	–	–
CC1CCC(C(C)C)C(OC(=O)CSc2nnc(N)s2)C1 (centres undefined)	·	·	–	-4.8
COc1ccc(Cl)cc1N1C(=O)/C(=C\c2sccc2C)N=C1SCC(=O)NC1CC1	·	·	–	-6.2
S=C(NCCSCc1c(Cl)cccc1Cl)Nc1ccccc1	·	·	–	-5.8
CCO[C@@H]1OC(C(=O)N2CCN(C)CC2)=C[C@H](C(C)(C)C)[C@H]1CCCO	·	·	·	–
CCN(CC)c1ccc(NC(=O)COc2ccc(C)cc2)cc1	–	–	–	–
Cc1ccc(SCCNC(=S)Nc2cc(C)ccc2C)cc1	·	·	–	-4.1
Cc1cc(C(=O)COC(=O)CCC(=O)c2ccc3c(c2)OCCO3)c(C)n1Cc1ccco1	–	–	–	–
O=c1c2ccccc2oc2cc(-c3ccc4[nH]ccc4c3)ccc12	·	·	·	–
CC(=O)OCCCN1c2ccccc2Nc2nnc(-c3ccccc3)cc21	·	·	–	–
O=C(c1ccccc1)c1ccc(OCC(O)CN2CCN(S(=O)(=O)N3CCCCC3)CC2)cc1 (centres undefined)	·	·	–	–
CN(c1ccccc1)C(c1ccc(F)cc1)c1nnnn1C1CCCC1 (centres undefined)	–	–	–	-7.5
O=C(CCN1C(=O)/C(=C/c2cccc(Br)c2)SC1=S)NNC(=O)c1cccnc1	·	·	2.2	–
CC(=O)N1CCc2cc(S(=O)(=O)NC3CCCc4ccccc43)ccc21 (centres undefined)	–	–	·	–
Cc1ccc(NC(=O)N2CCC(=O)N2)cc1	·	·	–	–
O=C(CC1Nc2ccccc2NC1=O)c1ccccc1 (centres undefined)	3.9	–	–	–
COc1ccc(-c2nc3ccccn3c2NCc2ccc3c(c2)OCO3)cc1	·	·	·	-4
COc1cc2c(cc1NC(=O)C(c1ccccc1)c1ccccc1)CCCC2	·	·	–	-6
CCCCNC(=O)CCC(=O)Nc1ncc(-c2ccc(C)cc2)n1C	–	–	2	–
Cc1nc(NC2=NCN(Cc3ccc4c(c3)OCO4)CN2)nc2ccccc12	–	-9.2	–	·
Cc1ccc(S(=O)(=O)c2c(COC(=O)c3ccccc3Cl)c(-c3ccccc3)nn2C)cc1	·	·	–	–
Cc1ccc(-c2ccc(/C=N\NC(=O)C3C(=O)NCC3c3ccccc3)o2)cc1Cl (centres undefined)	·	·	2.1	–
COc1ccc(C2CC2/C(=N/OC(=O)c2cccs2)c2ccccc2)cc1 (centres undefined)	·	·	–	-6
Cc1cc(C)nc(SCC(=O)Nc2ccc(S(=O)(=O)N3CCCCC3)cc2)n1	·	·	2.1	·
Cc1cccc(OCC(=O)Nc2ccccc2N2CCN(C(=O)C(C)C)CC2)c1C	–	–	–	-4.92
SMILES	M1 agonist	M1 antagonist	PLAP act	Cav32 inh
c1ccc(-c2nc3ccccn3c2NCc2ccc3c(c2)OCO3)cc1	·	·	–	-4.2
Cc1ccccc1OCCCN1CCCC1	–	–	–	–
O=C(Nc1c2c(nn1-c1ccc(F)cc1)CSC2)c1ccc(S(=O)(=O)N2CCOCC2)cc1	–	–	–	-5.6
COc1ccc(CN(C(=O)CSc2nnc(-c3ccccc3C)o2)c2ccc(F)cc2)cc1	·	·	·	-4.7
COc1cc2c(cc1OC)C(c1ccccc1)N(C(=O)c1ccco1)CC2 (centres undefined)	–	–	–	–
CC(=O)c1c(C)[nH]c(C(=O)CSc2nnc(-c3ccc(Cl)cc3)n2CC2CCCO2)c1C (centres undefined)	·	·	–	–
COC(=O)C1CCN(C(=O)C(C)Oc2ccc(Cl)cc2Cl)CC1 (centres undefined)	–	1.2	–	–
Cn1c(Cn2c(=O)sc3ccccc32)nnc1SCC(=O)NCc1ccccc1Cl	–	–	·	·
O=C(Nc1cccc(Cl)c1)N1CCN(C/C=C/c2ccccc2)CC1	–	–	–	-6
Cc1cc(C(=O)O)c(CSCc2cc(C(=O)O)oc2C)o1	·	·	–	·
COc1ccccc1N1CCN(C(=O)c2cccc(N3C(=O)NC4CC3(C)Oc3ccccc34)c2)CC1 (centres undefined)	–	–	–	-3.9
C/C(=N\NC(=O)C1CC1c1ccccc1)c1cccs1 (centres undefined)	·	·	–	–
CCn1c(SCC(=O)Nc2nccs2)nnc1-c1ccc(S(=O)(=O)N2CCCCCC2)cc1	·	·	–	–
Cc1ccc(S(=O)(=O)NCCc2ccccc2)cc1	·	·	–	–
CCCOc1ccccc1NC(=O)c1c(-c2ccccc2)noc1C	–	–	–	-4.8
O=S(=O)(c1ccc(N2CCC(c3ccc(Cl)cc3)=N2)cc1)N(CCO)CCO	·	·	2.2	·
